Results reported in the supplement of paper PMC8699584.
± gives the standard deviation of the averaged measurements.

Assays:
[1] = tested on: Molm13; assay: cell viability relative to DMSO control (bortezomib = 0%); higher = less growth inhibition; conditions: 10 nM; 72 h
Outline: (§1)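 In duplicate runs, a library of 679 approved and investigational compounds in 384-well plates received acute myeloid leukemia cells at 1000 cells per well in 50 µL, with each compound at a single 10 nM dose for 72 h. CellTiter-Glo luminescence, read on an EnVision reader, served as the viability measure. Each plate was normalized by linear regression between DMSO-treated cells (100%) and positive-control-treated cells (0%).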

[2] = tested on: Mv4-11; assay: as above; conditions: 10 nM; 72 h
Outline: as §1

Row | SMILES | cell viability [1] | cell viability [2]
1 | N#Cc1ccc(COc2ccc(-c3cccc4nc(NC(=O)C5CC5)nn34)cc2)cn1 [GLPG0634 analogue] | 107 ± 8.4% | 119 ± 3.4%
2 | C[C@H](Nc1ncnc2nc[nH]c12)c1cc2cccc(Cl)c2c(=O)n1-c1ccccc1 [Duvelisib (IPI-145, INK1197)] | 111 ± 14% | 111 ± 15%
3 | Cc1cc(Nc2nn(-c3ccccc3)c(=O)c3ccccc23)n[nH]1 [Phthalazinone pyrazole] | 94.1 ± 9.4% | 101 ± 15%
4 | CC(C)Oc1ccc(C(=O)N[C@H](CNC(=O)CN(C)C)Cc2ccc(-c3cn4cccc([C@H](C)O)c4n3)cc2)cc1Cl | 110 ± 19% | 121 ± 9.3%
5 | CCOc1cn(-c2ccc(F)cc2C)nc1C(=O)Nc1ccc(Oc2ccnc3cc(OC)c(OC)cc23)c(F)c1 | 112 ± 20% | 109 ± 2.8%
6 | CC(C)=CCC[C@](C)(O[C@@H]1O[C@H](CO)[C@@H](O)[C@H](O)[C@H]1O)[C@H]1CC[C@]2(C)[C@@H]1[C@H](O)C[C@@H]1[C@@]3(C)CC[C@H](O)C(C)(C)[C@@H]3[C@@H](O[C@@H]3O[C@H](CO)[C@@H](O)[C@H](O)[C@H]3O[C@@H]3OC[C@@H](O)[C@H](O)[C@H]3O)C[C@]12C [Notoginsenoside R1] | 110 ± 13% | 105 ± 7.3%
7 | O=C1NCCc2[nH]c(-c3ccncc3)cc21 | 115 ± 14% | 115 ± 6.7%
8 | Cc1c(NC(=O)OC[C@@H]2COCCN2)cn2ncnc(Nc3ccc4c(cnn4Cc4cccc(F)c4)c3)c12 | 105 ± 8% | 112 ± 11%
9 | O=C(O)c1ccc(-c2c[nH]c3ncc(-c4ccccc4)cc23)cc1C1CCCC1 | 107 ± 1.1% | 96 ± 2.7%
10 | COc1cc2ncnc(Oc3cccc(NC(=O)Nc4cc(C(C)(C)C(F)(F)F)on4)c3)c2cc1OC | 115 ± 3.7% | 113 ± 17%
11 | COC1=CC(=O)c2ccccc2C1=O [2-Methoxy-1,4-naphthoquinone] | 94.66 ± 0.11% | 98.6 ± 9.1%
12 | Cc1ccc(C(=O)Nc2ccc(CN3CCN(C)CC3)c(C(F)(F)F)c2)cc1C#Cc1cnc2[nH]ncc2c1 [GZD824 Dimesylate] | 4.07 ± 5.9% | -9.27 ± 10%
13 | Nc1nc(OCC2CCCCC2)c2[nH]cnc2n1 | 90.5 ± 11% | 105.62 ± 0.08%
14 | Fc1ccc(-c2nc3n(c2-c2ccncc2)CCS3)cc1 | 102.8 ± 0.71% | 98.2 ± 4.3%
15 | COc1cc2c(Oc3ccc4[nH]c(C)cc4c3F)ncnc2cc1OCCCN1CCCC1 [Cediranib (AZD2171)] | 107 ± 23% | 107 ± 10%
16 | CN(c1ncccc1CNc1nc(Nc2ccc3c(c2)CC(=O)N3)ncc1C(F)(F)F)S(C)(=O)=O | 98 ± 2.3% | 105 ± 8.8%

Row | SMILES | cell viability [1] | cell viability [2]
17 | OCCn1cc(-c2cnc3nnn(Cc4ccc5ncccc5c4)c3n2)cn1 | 120 ± 24% | 112 ± 8.7%
18 | CC(C)(C)NS(=O)(=O)c1cncc(-c2cc(F)c3nc(N)nn3c2)c1 | 95.9 ± 22% | 105 ± 1.1%
19 | Cn1cc(-c2ccc3c(c2)CCN3C(=O)Cc2cccc(C(F)(F)F)c2)c2c(N)ncnc21 | 105 ± 4.7% | 108 ± 18%
20 | N#CCC(C1CCCC1)n1cc(-c2ncnc3[nH]ccc23)cn1 (configuration not stated) | 112 ± 15% | 113 ± 13%
21 | CCCN(CCC)C(=O)C(CCC(=O)O)NC(=O)c1ccccc1 (configuration not stated) [Proglumide] | 100 ± 3% | 106 ± 24%
22 | CC[C@@H]1C(=O)N(C)c2cnc(Nc3ccc(C(=O)NC4CCN(C)CC4)cc3OC)nc2N1C1CCCC1 | 64.7 ± 9.6% | 96.8 ± 16%
23 | O=C1NC(=O)/C(=C/c2cccc(C(F)(F)F)c2)S1 | 112 ± 15% | 119 ± 17%
24 | Cn1ncc(Cl)c1-c1cc(C(=O)N[C@H](CN)Cc2cccc(F)c2)sc1Cl [Afuresertib] | 111 ± 4.8% | 113 ± 2.5%
25 | COc1cc(N2CCC(N3CCN(C)CC3)CC2)ccc1Nc1ncc(Cl)c(Nc2ccccc2P(C)(C)=O)n1 [Brigatinib] | 115 ± 41% | 108 ± 28%
26 | O=C1c2cccc(O)c2C(=O)c2c(O)cccc21 [Antrapurol] | 112 ± 7.6% | 109 ± 3.2%
27 | CC(C)[C@H](CO)Nc1nc(Nc2cccc(Cl)c2)c2ncn(C(C)C)c2n1 [Purvalanol A] | 102 ± 7.3% | 106 ± 12%
28 | CNc1nc(Nc2cnn([C@H]3CCN(C4COC4)C[C@@H]3F)c2Cl)ncc1C(F)(F)F | 99.6 ± 15% | 106 ± 2.4%
29 | CC(=O)CC(c1ccccc1)c1c(O)c2ccccc2oc1=O (configuration not stated) [Warfarin] | 109 ± 8.2% | 103 ± 7%
30 | Cc1ccc(NC(=O)c2cccc(N(C)C)c2)cc1NC(=O)c1ccc(O)cc1 | 94.6 ± 6% | 103 ± 5.7%
31 | CC(C)(C)c1cc(NC(=O)Nc2ccc(-c3cn4c(n3)sc3cc(OCCN5CCOCC5)ccc34)cc2)no1 [Quizartinib (AC220)] | 9.37 ± 9.1% | 3.71 ± 2.9%
